mTORC1 inh: mTORC1 pathway inhibition measured by phospho-rpS6; Tsc2-/- p53-/- MEF, phospho-rpS6 immunofluorescence/PI, 24 h; Potency, µM (titrated, usually from 38.3 µM), most hits filed as inhibitors; 44,000 compounds, 0.78% hits; note: nearly all actives have a fitted effect of over 50% in size
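Tsc2-/-, p53-/- mouse embryonic fibroblasts (empty-vector line) exposed to compound 24 hrs at 37 C, fixed, immunostained for phospho-rpS6 and counterstained with propidium iodide. Acumen laser scanning gives % positive cells from Alexa 488/PI ratio, thresholded using 7.5 nM rapamycin; PI count gives viability.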
p53null 32C kill: selectivity test: cytotoxicity in p53 null cells, permissive temperature; Potency, µM (doses to about 46.1 µM), most hits filed as cytotoxic; H1299-neo p53 null cells, ATP luminescence, 24 h, 32C; 55,000 compounds, 0.62% hits; AID 903; note: nearly all actives have a fitted effect of over 55% in size
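Cells lacking p53 (H1299-neo) are plated at 600 per well and allowed to settle overnight at 37C. Test compounds (up to 46 uM) are added and held 24 hours at 32C, then ATP is quantified by luminescence.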
OvCa metastasis: ovarian cancer metastasis inhibition, 3D TME model | SKOV3ip1-GFP adhesion/invasion on 3D omental model, fluorescence | Potency, µM (top dose mostly 45.8 µM), most hits filed as inhibitors | 46,000 compounds, 0.1% hits; note: nearly all actives have a fitted effect of over 65% in size
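Adhesion/invasion was scored as fixed GFP-labeled SKOV3ip1 cell counts (488/509 nm), normalized to DMSO and tomatine controls. Cancer cells in serum-free medium, with four compound doses (0.36-46 umol/L), sat 2 hr at RT then 16 hr at 37 C on a 48 hr fibroblast/mesothelial/ECM culture.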
p53null 39C kill: p53 null cell cytotoxicity, nonpermissive temperature. Potency, µM (doses to about 46.1 µM), hits mostly cytotoxic. H1299 p53-null (neo) cells, 39C, ATPlite viability, 24 h. 55,000 compounds, 0.97% hits; note: nearly all actives have a fitted effect of over 50% in size
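H1299 lung cancer cells, p53-null (H1299-neo) or expressing p53 A138V (H1299-p53A138V), were plated overnight at 37C, then exposed to compounds at up to 46 uM for 24 hr at 39C. Viability was read by ATP-based luminescence.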
S16 viability: toxic to S16 Pmp22-F2sN Schwann cells; Potency, µM (top dose mostly 57.5 µM), usual class: cytotoxic; S16 Pmp22-F2sN Schwann cells viability, CellTiter-Glo, 24 h; 43,000 compounds, 0.48% hits; note: nearly all actives have a fitted effect of over 65% in size
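S16 Schwann cells carrying the Pmp22-F2sN reporter, seeded in 1536-well format, were exposed to library compounds for 24 h at 37C. Viability was read as CellTiter-Glo luminescence after 15 min at room temperature.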
PMP22 txn prim: modulators of PMP22 gene transcription in S16 Schwann cells; S16 Pmp22-F2sN Schwann cells (luciferase reporters placed in the Pmp22 gene), FLuc/NLuc coincidence luminescence, 24 h; Potency, µM (titrated, usually from 57.5 µM), hits mostly inhibitors; 43,000 compounds, 2% hits; active = clear falling dose curves in both reporters; inconclusive = both reporters move, but less clearly or upward; inactive = either reporter flat; the % is the NLuc reporter signal
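Schwann cells carrying the coincidence reporter were exposed to library compounds for 24 h at 37C, then lysed and read for FLuc and, after quenching, NLuc luminescence on a CCD imager.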
A number is an active result; . = inactive; ? = inconclusive; / = not tested or not shown; [ ] = dose if it differs, or a comment. This is a sample that favours compounds with a hit; in the whole collection about 3.1% have one here. Unless noted, calls come from the whole dose curve; as a rule, active = well fitted curve in the direction sought with a large enough effect; inconclusive = small, poorly fitted or top-dose-only effect, or another doubt; inactive = no such curve, though single readings can be large; an effect the other way counts as inactive or inconclusive.

SMILES	mTORC1 inh	p53null 32C kill	OvCa metastasis	p53null 39C kill	S16 viability	PMP22 txn prim
Cc1ccn2c(Nc3ccc(C(C)C)cc3)c(-c3cccnc3)nc2c1	.	.	.	.	?	?
Cc1ccc(OC(=O)c2cc(-c3ccc(Cl)cc3)on2)c(C)c1	.	.	.	.	.	.
CC(=O)c1ccc(S(=O)(=O)Nc2ccc(-c3ccc(N4CCCCC4)nn3)cc2)cc1	.	?	.	16µM	/	/
COc1ccc(OC(=O)c2cc(-c3ccc4c(c3)OCCO4)on2)cc1	.	13µM	.	?	.	.
CCc1c(O)cc(O)c(C(=O)c2ccc(OCCN3CCOCC3)c(OC)c2)c1CC(=O)N(CCOC)CCOC	/	/	.	/	/	/
CCC1CCCCN1CCCNC(=O)c1ccc2c(c1)N(Cc1ccc(Cl)cc1)C(=O)c1ccccc1S2(=O)=O (stereo unspecified)	?	.	.	25µM	?	?
Cc1ccc(C)c(CN2C(=O)c3ccccc3S(=O)(=O)c3ccc(C(=O)NCCCN4CCCC(C)C4)cc32)c1 (stereo unspecified)	?	.	?	?	?	?
CC(C)NC[C@@H](C(=O)N1CCN(c2ncnc3c2[C@H](C)C[C@H]3O)CC1)c1ccc(Cl)cc1	/	/	.	/	/	/
Cc1cccc(NC(=O)c2nc(S(C)(=O)=O)ncc2Cl)c1	3.3µM	.	?	.	5µM	2.4µM
O=C(N/N=C\c1cc(Cl)ccc1O)c1ccc(S(=O)(=O)N2CCCCC2)cc1	/	7.1µM	/	/	/	/
Cc1cccn2c(=O)cc(COc3cccc(NC(=O)c4ccccc4F)c3)nc12	?	.	?	7.9µM	.	?
COC(=O)Nc1ccc(-c2nc(N3CCOCC3)c3cnn(C4CCN(C(=O)OC)CC4)c3n2)cc1	/	/	.	/	/	/
CC(C)c1ccc(OC(=O)c2cc(-c3ccc4c(c3)OCCO4)on2)cc1	.	13µM	.	32µM	.	.
CCCN1CCN(c2ncnc3sc(C(=O)Nc4ccc(C(C)C)cc4)c(C)c23)CC1	?	.	.	.	?	?
CC(=O)Nc1ccc(S(=O)(=O)Nc2cccc(-c3ccc(N4CCCCCC4)nn3)c2)cc1	.	?	.	?	/	/
Cc1cc(-c2ccc(C)c(S(=O)(=O)Nc3ccccc3C(F)(F)F)c2)on1	.	?	.	11.2µM	.	.
O=C(NCCCN1CCN(c2cccc(Cl)c2)CC1)c1ccc2nc(Cc3ccccc3)oc2c1	.	.	.	?	?	?
COc1ccc(S(=O)(=O)Nc2cccc(-c3ccc(N4CCCCC4)nn3)c2)cc1F	.	12.6µM	.	20µM	/	/
N#Cc1cc(NC(=O)Nc2nnc(-c3ccncc3)s2)ccc1-c1cn[nH]c1	/	/	.	/	/	/
COc1ccc(C(=O)Nc2cc(C(F)(F)F)ccc2N2CCN(c3ccccc3)CC2)cc1OC	.	?	.	.	.	.
CCc1c(C)c2ccc(O)c(CN3CCN(c4ccc(OC)cc4)CC3)c2oc1=O	.	?	.	10µM	/	/
CCCN1CCN(CCCNC(=O)c2ccc3c(c2)sc2nc(-c4ccc(OCC)cc4)cn23)CC1	?	?	?	25µM	?	?
CCOC(=O)c1c(C)c(-c2ccccc2)n(CC(=O)Nc2cccc(C)c2C)c1C	.	.	.	.	.	?
CC(C)c1ccc(Nc2c(-c3ccccc3O)nc3cnccn23)cc1	.	.	.	25µM	.	?
Cc1ccc(C)c(Cn2c(=O)n(Cc3ccc(C(=O)NC4CCN(Cc5ccccc5)CC4)cc3)c(=O)c3ccccc32)c1	.	.	.	.	.	.
OCCCn1c(-c2ccc(F)cc2)csc1=Nc1ccc(F)cc1	.	.[9.22 µM]	.	.	?	?
Cn1cc(C=CC(=O)c2cccc(F)c2)cc1C=CC(=O)NO	/	/	.	/	/	/
Fc1ccc(-c2nnc(-c3ccc(Cl)cc3Cl)o2)cc1	/	6.3µM	/	11µM	/	/
O=C(Nc1cccnc1)N1CCC(Cc2cccc(Oc3ccc(C(F)(F)F)cn3)c2)CC1	/	/	.	/	/	/

Screening results deposited in PubChem BioAssay by National Center for Advancing Translational Sciences (NCATS).
